Measured values published in PubChem BioAssay.
Several values for one entry are separate records, joined by “and”; a condition that tells them apart may be missing. Equal entries are not always repeated. Activity calls are given as the source filed them.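 The calls were made as follows, unless noted: active = inhibition at or above 50% relative to wild type and mutant plate controls; inactive = inhibition below 50%.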

Key:
[1] = endothelial E-selectin expression blockers – imaging, HUVEC, immunofluorescence, MLSMR starter and 10KST1 sets, primary screen (AID 487;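 active = visually confirmed hit in the image check and inhibition above 20%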;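 as to inhibition: signal is fraction of cell area covered by stained E-selectin grains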;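 as to nuclei count: 100% = median nuclei count of all wells on the same plate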); details: HUVEC TNFalpha-induced E-selectin immunofluorescence imaging, at 2 µM; inhibition: stronger effect = higher value; nuclei count: measured here: cell number, toxicity
[2] = Primary imaging screen for DUSP6 inhibitors that restore phospho-Erk in transfected HeLa cells, chemical complementation (AID 609;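 active = compounds giving at least 50% inhibition in the cell-based MKP-3 phosphatase rescue imaging test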;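 as to inhibition: phospho-Erk level distribution per well compared with pooled transfected vehicle control wells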); details: HeLa MKP-3 transfected, phospho-Erk imaging KS statistic, at 10 µM, cells stimulated with TPA for 15 min
[3] = target: Dual specificity protein phosphatase 6 (Homo sapiens) (UniProt Q16828); assay: as above; details: HeLa MKP-3 transfected, phospho-Erk imaging KS statistic; at 10 µM; stronger effect = higher value; cells stimulated with TPA for 15 min
Sequence of Dual specificity protein phosphatase 6 (Homo sapiens) (Q16828 whole entry, looked up): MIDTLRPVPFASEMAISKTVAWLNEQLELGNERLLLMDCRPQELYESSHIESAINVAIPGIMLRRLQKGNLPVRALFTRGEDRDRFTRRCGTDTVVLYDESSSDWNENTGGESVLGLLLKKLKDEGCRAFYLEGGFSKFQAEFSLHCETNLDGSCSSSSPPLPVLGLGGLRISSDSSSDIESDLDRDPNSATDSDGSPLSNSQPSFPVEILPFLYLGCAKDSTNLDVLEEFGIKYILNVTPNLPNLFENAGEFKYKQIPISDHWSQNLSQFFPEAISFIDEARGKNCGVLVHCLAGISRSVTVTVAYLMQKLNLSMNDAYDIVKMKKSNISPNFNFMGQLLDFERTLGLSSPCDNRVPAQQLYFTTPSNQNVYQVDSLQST

[4] = target: Voltage-gated potassium channel subunit beta-2 (Rattus norvegicus) (UniProt P62483); assay: inhibitors of rat Kvbeta2 reductase activity – biochemical, NADPH fluorescence, primary screen (AID 622;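 active = fluorescence slope higher than the sample average by over 3 SD, cut at about -0.22 in these data, passing the limit was not always enough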;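 also: slope of raw intensity against log time taken from 70 to 1610 s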); details: recombinant KvBeta, 4-cyanobenzaldehyde reduction, at 10 µM, stronger effect = higher value
Sequence of Voltage-gated potassium channel subunit beta-2 (Rattus norvegicus) (P62483 whole entry, looked up): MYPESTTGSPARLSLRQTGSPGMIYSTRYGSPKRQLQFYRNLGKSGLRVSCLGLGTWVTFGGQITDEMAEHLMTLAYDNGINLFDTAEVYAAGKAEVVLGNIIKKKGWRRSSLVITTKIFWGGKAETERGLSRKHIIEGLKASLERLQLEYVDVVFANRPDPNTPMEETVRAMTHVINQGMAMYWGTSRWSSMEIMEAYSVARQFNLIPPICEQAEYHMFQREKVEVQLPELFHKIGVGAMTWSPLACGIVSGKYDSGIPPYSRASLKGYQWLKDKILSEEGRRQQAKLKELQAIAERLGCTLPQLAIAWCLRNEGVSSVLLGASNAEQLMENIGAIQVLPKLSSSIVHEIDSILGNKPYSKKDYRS

[5] = target: Voltage-gated potassium channel subunit beta-2 (Rattus norvegicus) (UniProt P62483); assay: enhancers of rat Kvbeta2 NADPH turnover – biochemical, NADPH fluorescence, primary screen (AID 623;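 active = NADPH fluorescence slope more negative than the mean of all samples by about 3 SD, 99.7% confidence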;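 also: fluorescence intensity change per second fitted from 20 to 320 s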); details: Recombinant KvBeta, NADPH fluorescence decrease slope, 10 min; at 10 µM; stronger effect = lower value
[6] = target: Alpha-2C adrenergic receptor (Homo sapiens) (UniProt P18825); assay: compounds altering alpha2C-coupled GIRK flux – cell-based, HEK293 alpha2C/GIRK1/2, thallium flux, primary screen (AID 624;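 active = fluorescence slope after compound addition differing from the mean of all screened samples at 99.7% confidence, in either direction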;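 also: slope of fluorescence ratio to pre-addition baseline per second over 15 to 24 s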); details: thallium flux BTC fluorescence, at 10 µM, actives lie on both sides
Sequence of Alpha-2C adrenergic receptor (Homo sapiens) (P18825 whole entry, looked up): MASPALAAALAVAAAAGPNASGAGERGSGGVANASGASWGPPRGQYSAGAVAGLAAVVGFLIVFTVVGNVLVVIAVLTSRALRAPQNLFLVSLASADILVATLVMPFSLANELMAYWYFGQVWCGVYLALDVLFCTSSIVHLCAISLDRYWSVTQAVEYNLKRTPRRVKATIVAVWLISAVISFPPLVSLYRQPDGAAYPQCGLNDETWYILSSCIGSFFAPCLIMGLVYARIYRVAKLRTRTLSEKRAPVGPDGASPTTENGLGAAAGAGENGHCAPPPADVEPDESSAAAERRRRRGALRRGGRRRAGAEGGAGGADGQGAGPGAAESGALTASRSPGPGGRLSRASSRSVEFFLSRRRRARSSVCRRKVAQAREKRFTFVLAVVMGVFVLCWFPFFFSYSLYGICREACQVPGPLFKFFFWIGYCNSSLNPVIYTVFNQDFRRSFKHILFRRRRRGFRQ

[7] = inhibitors of larval lipid processing in zebrafish, primary screen, whole organism, PED6 fluorescence, gall bladder and intestine (AID 686;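 active = a full or partial loss of lipid-probe fluorescence in the fish gall bladder, intestine or both, judged by eye; inactive = no fluorescence loss, or compound toxic to the fish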;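 also: larvae 5 to 7 days old with five fish per well; signal comes from phospholipase A2 cleavage of quenched PED6 carried via bile; overnight exposure to compound and PED6 before scoring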); details: Zebrafish larvae PED6 lipid processing, fluorescence scoring; screened at 20 µM (by protocol)
[8] = loss of swimming-algae plug formation – whole organism, Chlamydomonas reinhardtii, WT vs cilia-less mutant, absorbance, 96-well, primary screen (AID 463189); details: Chlamydomonas reinhardtii gravitaxis, OD600 absorbance, 2 days; at 10 µM; stronger effect = higher value;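 also: 0% = wild type cc124 cells in DMSO and 100% = ciliumless bld1 mutant cells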
[9] = blockers of RIG-like receptor reporter activation – cell-based, Sendai virus stimulus, luciferase, 10K MLSCN set, TLR/RLR signaling modifier project, primary screen (AID 602276;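 active = inhibition at or above 50% at 10 µM; inactive = inhibition below 50%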;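 also: firefly luciferase from ISG56 promoter only with Renilla not read in this screen; 0% = Sendai virus plus DMSO and 100% = medium plus DMSO without virus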); details: HEK293 RL24 IRF3 luciferase reporter, at 10 µM, stronger effect = higher value
[10] = TLR3 IRF3 reporter activation blockers – cell-based, poly I:C stimulus, luciferase, 10K MLSCN set, primary screen (AID 602277;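 active = inhibition of the reporter signal at or above 50%; inactive = inhibition below 50%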); details: HEK293-TLR3 RL24 IRF3 luciferase reporter, at 10 µM, stronger effect = higher value
[11] = target: Muscarinic acetylcholine receptor M4 (Homo sapiens) (UniProt P08173); assay: M4-linked GIRK flux change, two-sided – cell-based, HEK293 M4/GIRK, thallium flux, BTC-AM, M4 allosteric agonist project, primary screen (AID 625;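 active = fluorescence slope after compound addition differing from the mean of all tested samples at 99.7% confidence, mostly higher but some lower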;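 also: thallium influx through GIRK channels coupled to M4 in HEK293 cells with BTC-AM dye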); details: at 10 µM, actives lie on both sides
Sequence of Muscarinic acetylcholine receptor M4 (Homo sapiens) (P08173 whole entry, looked up): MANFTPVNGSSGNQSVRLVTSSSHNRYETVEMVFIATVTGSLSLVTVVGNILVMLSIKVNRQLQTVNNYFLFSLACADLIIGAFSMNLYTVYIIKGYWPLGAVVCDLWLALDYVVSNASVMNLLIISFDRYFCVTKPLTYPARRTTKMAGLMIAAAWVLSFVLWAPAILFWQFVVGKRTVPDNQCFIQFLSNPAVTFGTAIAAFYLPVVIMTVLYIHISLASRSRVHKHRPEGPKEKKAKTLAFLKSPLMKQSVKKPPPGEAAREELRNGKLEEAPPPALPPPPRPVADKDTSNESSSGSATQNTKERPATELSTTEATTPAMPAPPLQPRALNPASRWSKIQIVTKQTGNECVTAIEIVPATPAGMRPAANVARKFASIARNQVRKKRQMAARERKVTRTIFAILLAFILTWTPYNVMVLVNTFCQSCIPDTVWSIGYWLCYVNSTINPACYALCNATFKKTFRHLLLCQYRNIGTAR

[12] = reduction of polyQ htt aggregates in cells – imaging, exon1htt(103Q)mCFP cells, high-content imaging, primary screen (AID 483;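 active = visual image review flags a hit and inhibition of aggregation exceeds 20%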;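 also: compound exposure lasted 3 days before fixation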;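 as to nuclei count: percent of the per-plate median nuclei count of sample wells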); details: exon1htt(103Q)mCFP cell line, aggregate imaging, at 2 µM; inhibition of aggregation: stronger effect = higher value; nuclei count: measured here: cell count, toxicity
[13] = measured here: cell density z-score
[14] = measured here: nuclear c-Myc green intensity z-score
[15] = measured here: nuclear pErk red intensity z-score, stronger effect = higher value

Row | SMILES | inhibition [1] | nuclei count [1] [%] | z-score [2, 13] | z-score [2, 14] | z-score [2, 15] | inhibition [3] | fluorescence slope [4] | NADPH fluorescence slope [5] | slope [6] | outcome [7] | inhibition [8] | inhibition [9] | inhibition [10] | fluorescence slope [11] | inhibition of aggregation [12] | nuclei count [12] [%]
1 | COc1ccc([C@@H]2Sc3ccccc3N(CCN(C)C)C(=O)[C@@H]2OC(C)=O)cc1 | -27.1% (inactive) | 104 | 0.794 | -1.47 | 0.473 | -4.44% (inactive) | -0.507 (inactive) | -7.4e-05 (inactive) | 0.00609 (inactive) | inactive | 4.06% (inactive) and -15.6% (inactive) | 16.3% (inactive) | 35.5% (inactive) |  |  | 
2 | Cc1cccc(OCC(=O)NCC(=O)n2nc(C)cc2C)c1 | -106% (inactive) | 146 | -0.336 | 0.0922 | 0.78 | -7.79% (inactive) | -0.413 (inactive) | -9.5e-06 (inactive) |  | inactive | 16.2% (inactive) |  |  | 0.00436 (inactive) |  | 
3 | COc1ccc(-c2coc3cc(O)cc(O)c3c2=O)cc1 |  |  | -0.996 | 0.921 | 0.72 | 10.2% (inactive) | -0.544 (inactive) | -4.1e-06 (inactive) | 0.00576 (inactive) | inactive | -12.4% (inactive) | -90.2% (inactive) | -200% (inactive) |  | 9.1% (inactive) | 116
4 | C=CCNc1nc(C2(C)CC3(CC(C)(C)OC3=O)C(=O)O2)cs1 (stereo unspecified) | -142% (inactive) | 155 | 0.249 | -0.125 | -1.68 | -2.07% (inactive) | -0.315 (inactive) | -1.4e-05 (inactive) |  | inactive | 6.21% (inactive) |  |  | 0.0082 (inactive) |  | 
5 | COc1ccc(C(=O)N2CCCC(c3ccccc3)C2)cc1 (stereo unspecified) | -91.1% (inactive) | 167 | -0.133 | 0.389 | 0.742 | -7.79% (inactive) | -0.406 (inactive) | -4.3e-05 (inactive) |  | inactive | 8.1% (inactive) |  |  | 0.00466 (inactive) |  | 
6 | O=P(Cc1nnco1)(c1ccccc1)c1ccccc1 | 0.9% (inactive) | 176 | 0.578 | -1.79 | 0.749 | -3.98% (inactive) | -0.431 (inactive) | -5.1e-05 (inactive) |  | inactive | -3.84% (inactive) |  |  | 0.00527 (inactive) |  | 
7 | C1CNCCNCCCNCCNC1 |  |  |  |  |  |  | -0.454 (inactive) | -6.6e-05 (inactive) |  | inactive | -15.9% (inactive) |  |  |  | 19.7% (inactive) | 100
8 | O=C(NCC1CCCCN1)c1cc(OCC(F)(F)F)ccc1OCC(F)(F)F (stereo unspecified) | -29.3% (inactive) | 107 | 0.584 | 0.032 | 0.103 | 15.3% (inactive) | -0.495 (inactive) | -5.3e-05 (inactive) | 0.00342 (inactive) | inactive | -10.1% (inactive) and -10.2% (inactive) | -8.5% (inactive) | 50.6% (active) |  |  | 
9 | O=P(O)(c1ccccc1)c1ccccc1O | 2% (inactive) | 77.2 | 0.571 | 0.329 | 0.814 | 5.57% (inactive) | -0.452 (inactive) | -1.5e-05 (inactive) |  | inactive | 28.7% (inactive) |  |  | 0.00546 (inactive) |  | 
10 | CC(=O)O[C@@]12CO[C@@H]1C[C@H](O)[C@@]1(C)C(=O)[C@H](O)C3=C(C)[C@@H](OC(=O)[C@H](O)[C@@H](NC(=O)OC(C)(C)C)c4ccccc4)C[C@](O)([C@@H](OC(=O)c4ccccc4)[C@H]21)C3(C)C |  |  | -1.36 | 0.683 | 1.58 | -9.66% (inactive) | -0.48 (inactive) | -5.5e-05 (inactive) | 0.00555 (inactive) | inactive | 22.5% (inactive) | 37.7% (inactive) | 38.9% (inactive) |  | -77% (inactive) | 4.4
11 | COc1cccc(C(=O)OCCN(C)C(C)(C)C)c1 | -23.7% (inactive) | 128 | 0.369 | 1.71 | -0.0558 | 17% (inactive) | -0.414 (inactive) | -3.4e-05 (inactive) |  | inactive | 31.9% (inactive) |  |  | 0.00557 (inactive) |  | 
12 | O=C(O)c1ccc(COCC(F)(F)C(F)F)o1 | -92.5% (inactive) | 150 | -0.0306 | -1.01 | 0.623 | 5.26% (inactive) | -0.428 (inactive) | -0.000116 (inactive) | 0.00477 (inactive) | inactive | 25% (inactive) |  |  |  |  | 
13 | NC(N)=Nc1nc(CSCC/C(N)=N/S(N)(=O)=O)cs1 | -48.3% (inactive) | 116 | -1.28 | 1.78 | -1.37 | 16.8% (inactive) |  |  | 0.00523 (inactive) | inactive | 2.23% (inactive) and -8.71% (inactive) | 13.5% (inactive) | 42.5% (inactive) |  | 0.8% (inactive) | 101
14 | CC1=NS(=O)(=O)c2cc(Cl)ccc2N1 | -68% (inactive) | 105 | 0.557 | 0.773 | -0.365 | 19.2% (inactive) | -0.43 (inactive) | -5.9e-05 (inactive) | 0.00504 (inactive) | inactive | -5.98% (inactive) and 10.3% (inactive) | 15.7% (inactive) | 41.7% (inactive) |  |  | 
